The full ranking holds about 18,000 sequences; the median of “log2 normalized intensity” is about 0.36, and the highest 2% start at about 7.3. The entries come from a sample that favours the highest values as a whole.
The sequences below were run against T1, HNF4alpha8 (COS-7 nuclear extract) (Homo sapiens, UniProt P41235-5 1-452) (assay: protein-binding microarray; COS-7 nuclear extract on double-stranded Agilent 4x180k PBM; binding buffer, salt, pH and temperature not given in the material; high values mean tight binding). Conditions: chain copies: 2; label: 3' end of strand 1 on the slide; dsDNA, one strand shown.
T1 sequence: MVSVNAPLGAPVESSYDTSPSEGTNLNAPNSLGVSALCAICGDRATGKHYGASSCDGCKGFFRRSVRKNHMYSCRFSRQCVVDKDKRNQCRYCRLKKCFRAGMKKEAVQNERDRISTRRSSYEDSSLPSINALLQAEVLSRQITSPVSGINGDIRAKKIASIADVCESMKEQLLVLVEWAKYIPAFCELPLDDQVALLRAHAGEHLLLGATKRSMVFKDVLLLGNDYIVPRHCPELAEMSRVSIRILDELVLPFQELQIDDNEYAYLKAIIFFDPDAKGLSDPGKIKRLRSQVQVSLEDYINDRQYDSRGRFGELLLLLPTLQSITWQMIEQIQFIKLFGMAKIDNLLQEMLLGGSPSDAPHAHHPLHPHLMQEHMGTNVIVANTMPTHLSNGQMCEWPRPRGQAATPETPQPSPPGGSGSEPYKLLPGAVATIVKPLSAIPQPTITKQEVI
Method in brief: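 Binding signal is the background-corrected, normalized gProcessedSignal calculated by Agilent software. It was measured by applying nuclear extracts of COS-7 cells transiently transfected with a human HNF4α isoform expression vector to a custom Agilent SurePrint G3 4x180k array of ~44,000 double-stranded ~60-nt test sequences in quadruplicate, then imaging bound HNF4α on an Agilent G2565CA scanner at 2-µm resolution.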

Sequence | binding signal
CCTTTTTGGAATGTGTTTGCATGACTCATAGCCTAGGGAGATTAGAGTATCGGTCGA | 1.5 log2 normalized intensity
GTCCAAAGGTCAGCAAGCCTGGAGTTCTGAGCCTAGGGAGATTAGAGTATCGGTCGA | 5.05 log2 normalized intensity
CGACCCCTCGAGGCAACCTTTGACCTGGTAGCCTAGGGAGATTAGAGTATCGGTCGA | 8.16 log2 normalized intensity
GTCTGACCAACCTGTCCAAAGGTCATCTGTGCCTAGGGAGATTAGAGTATCGGTCGA | 7.75 log2 normalized intensity
ATGTACATGGACTTTGAACCAAGATATGCTGCCTAGGGAGATTAGAGTATCGGTCGA | 7.68 log2 normalized intensity
TGCTCACGTTTTCCTGCTGACCCTCTCCCCGCCTAGGGAGATTAGAGTATCGGTCGA | 4.22 log2 normalized intensity
TTGCCAGTTCCCATTTGCGCTGGTTTTATGGCCTAGGGAGATTAGAGTATCGGTCGA | 1.65 log2 normalized intensity
AGCTTGCTCTCACCAGCTTCTTCTCTTTGAGCCTAGGGAGATTAGAGTATCGGTCGA | -0.143 log2 normalized intensity
AGGCCGGTTGGCCAGGTTCCTCCACCGTCAGCCTAGGGAGATTAGAGTATCGGTCGA | -0.785 log2 normalized intensity
ATGCCCCATGGTAAGAACTACAGTTGACCTGCCTAGGGAGATTAGAGTATCGGTCGA | 4.71 log2 normalized intensity
TTACTTTTGCAAGGTTTGTTCTTATCATGCGCCTAGGGAGATTAGAGTATCGGTCGA | 0.712 log2 normalized intensity
TGATTACCCTTATCTTATCTCCTGCTAAATGCCTAGGGAGATTAGAGTATCGGTCGA | -0.759 log2 normalized intensity
AGTAACCTGACCCCCAGTGGAATGTGCCCTGCCTAGGGAGATTAGAGTATCGGTCGA | 4.61 log2 normalized intensity
GCCACGGTCAGCAATGTGGACTTTGTCCTGGCCTAGGGAGATTAGAGTATCGGTCGA | 10.2 log2 normalized intensity
TGGTTTTCCAATCTGGTGAAAGATGATGAGGCCTAGGGAGATTAGAGTATCGGTCGA | 0.365 log2 normalized intensity
TACCATGGGAGACCTCAGGGGTCATCAGATGCCTAGGGAGATTAGAGTATCGGTCGA | 3.08 log2 normalized intensity
GTCAAATCACTGAAGCGACCCCTCGAGGCAGCCTAGGGAGATTAGAGTATCGGTCGA | 1.82 log2 normalized intensity

Sequence | binding signal
CCTTGCTATGGAGTGGACTTTGGCTTATGCGCCTAGGGAGATTAGAGTATCGGTCGA | 7.08 log2 normalized intensity
CTGCTTCGGCCTTTGACCTCGTGATAACGAGCCTAGGGAGATTAGAGTATCGGTCGA | 5.83 log2 normalized intensity
GCATGGAATGACTTTGGGGAAATGACCTTTGCCTAGGGAGATTAGAGTATCGGTCGA | 7.96 log2 normalized intensity
TCACAGTGTGGGGCAAATCTGAGGTCAAAGGCCTAGGGAGATTAGAGTATCGGTCGA | 2.51 log2 normalized intensity
GGACTTTGGGCTGTGTTTTGCCCCTGCAGAGCCTAGGGAGATTAGAGTATCGGTCGA | 4.12 log2 normalized intensity
AAGTGCGTCCTGTGGCAAAGGTGAATGACCGCCTAGGGAGATTAGAGTATCGGTCGA | 2.99 log2 normalized intensity
CAGGGAGCCCTTATATCCACATGGGTCCAAGCCTAGGGAGATTAGAGTATCGGTCGA | 3.03 log2 normalized intensity
CACTTGTAGGCCTGTGTGCATGGAGTGCACGCCTAGGGAGATTAGAGTATCGGTCGA | 0.798 log2 normalized intensity
GACTGACCTTTGATCATTTGAGGGTGACACGCCTAGGGAGATTAGAGTATCGGTCGA | 6.1 log2 normalized intensity
CAACCTCTCCAATGCTATGCTTTTATTTAAGCCTAGGGAGATTAGAGTATCGGTCGA | -0.995 log2 normalized intensity
AGCCTCTCACAGTAGCCCAGGTCCTTTGGTGCCTAGGGAGATTAGAGTATCGGTCGA | 0.598 log2 normalized intensity
GTGGTCCTAAGACTGACCTTTGATCATTTGGCCTAGGGAGATTAGAGTATCGGTCGA | 9.52 log2 normalized intensity
CATTTTTCTCTCTTGGACTCTTGGACTCCCGCCTAGGGAGATTAGAGTATCGGTCGA | 7.67 log2 normalized intensity
CTTTGATAGCCAAGCCAACCAGGAGAATTTGCCTAGGGAGATTAGAGTATCGGTCGA | 2.31 log2 normalized intensity
TTCTTTTTTTTTTTTTTTTTTTTTTGAGATGCCTAGGGAGATTAGAGTATCGGTCGA | 3.08 log2 normalized intensity
AGGGCAAAGGTCACCAGCTAAGCTGTTACTGCCTAGGGAGATTAGAGTATCGGTCGA | 5.83 log2 normalized intensity
AAAGGCCTTTGAAGCTTGAAGGAGTATATGGCCTAGGGAGATTAGAGTATCGGTCGA | 0.256 log2 normalized intensity

— publication PMC10726135, “HNF4α isoforms regulate the circadian balance between carbohydrate and lipid metabolism in the liver”
